MBNL1 CUG block = qHTS Assay for Inhibitors of MBNL1-poly(CUG) RNA binding; TR-FRET MBNL1-His/biotin-(CUG)12 binding, 665/545 ratio; Potency, µM (highest dose often 57.5 µM), actives largely listed as inhibitors; 280,000 tested, 0.036% active; AID 2675, 2010; active = well fitted inhibition curve with a large enough effect in the signal ratio, with a control signal flat, not every such curve was filed as active; inconclusive = small, poorly fitted or top-dose-only effect, or effect the other way, or a change in a side signal; inactive = no such curve, though single readings can be large or run the other way; the % refers to the signal ratio
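TR-FRET readout: Ex 340 nm, 665/545 nm emission ratio, normalized to buffer-only (basal) and MBNL1-(CUG)12 controls. Complex of MBNL1-His with Biotin-(CUG)12, compounds 92 nM–58 uM, incubated 60 min at room temperature.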
CtBP-E1A blk = qHTS Assay for Inhibitors of the CtBP/E1A Interaction | CtBP / adenovirus E1A interaction (AlphaScreen) | AlphaScreen GST-E1A/His-CtBP binding, 1536-well; hits give low values | activity change, % (test concentration not listed) | 340,000 tested, 0.49% active; in the data active = activity change below about -65%; inconclusive = mostly about -30% to -63%
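GST-E1A and His-tagged CtBP (125 nM each as 5X stock) were preincubated with pin-transferred compound for 2 h at 37 °C in the dark, then glutathione donor and nickel acceptor beads were added for 1 h before AlphaScreen reading.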
CBFb-RUNX1 inh = qHTS Assay for Compounds Blocking the Interaction Between CBF-beta and RUNX1 for the Treatment of Acute Myeloid Leukemia; 230,000 tested, under 10 active; AlphaScreen CBFb-His/RUNX1-biotin binding, biochemical; Potency, µM (titrated, usually from 59.8 µM), most hits filed as inhibitors
Target sequence (Q01196 whole entry, looked up): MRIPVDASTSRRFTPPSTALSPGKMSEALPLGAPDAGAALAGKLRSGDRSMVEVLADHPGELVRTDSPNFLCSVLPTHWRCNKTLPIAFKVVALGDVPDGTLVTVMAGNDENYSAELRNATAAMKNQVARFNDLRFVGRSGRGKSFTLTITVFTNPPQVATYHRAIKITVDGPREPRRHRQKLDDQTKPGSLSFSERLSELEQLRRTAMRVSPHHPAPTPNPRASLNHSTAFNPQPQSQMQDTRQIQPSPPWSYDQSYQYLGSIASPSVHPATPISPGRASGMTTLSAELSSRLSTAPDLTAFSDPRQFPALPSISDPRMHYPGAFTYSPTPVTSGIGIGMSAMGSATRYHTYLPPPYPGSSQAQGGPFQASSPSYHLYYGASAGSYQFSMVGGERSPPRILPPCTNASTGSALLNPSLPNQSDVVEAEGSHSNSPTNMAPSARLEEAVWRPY
Target sequence (Q13951 whole entry, looked up): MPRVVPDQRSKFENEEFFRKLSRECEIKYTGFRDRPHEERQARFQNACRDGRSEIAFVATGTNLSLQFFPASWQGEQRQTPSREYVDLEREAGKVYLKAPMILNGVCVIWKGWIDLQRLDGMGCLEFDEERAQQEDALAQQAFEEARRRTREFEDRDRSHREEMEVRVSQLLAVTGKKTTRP
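His-tagged CBF-beta and biotinylated RUNX1 (30 nM each) were premixed 20 min at room temperature, exposed to compound for 15 min, then given nickel-chelate and streptavidin AlphaScreen beads (50 ng each). After 90 min, AlphaScreen signal was read.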
RORg inh = qHTS for inhibitors of ROR gamma transcriptional activity; Nuclear receptor ROR-gamma (Mus musculus), P51450; Drosophila S2 Gal4-RORgamma UAS-luciferase reporter, 20 h; Potency, µM (doses to about 53.6 µM), most hits filed as inhibitors; 310,000 tested, 5.4% active; note: nearly all actives have a fitted effect of over 60% in size
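Stably transfected Drosophila Schneider cells are the test system, with ROR gamma fused to Gal4 and luciferase under UAS control; luminescence is read after 20 hr of 700 uM copper sulfate induction at ambient temperature.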
Gal4-VP16 FLuc = VP16 counterscreen qHTS for inhibitors of ROR gamma transcriptional activity | Drosophila S2 Gal4-VP16 UAS-luciferase, luminescence, 20 h | Potency, µM (top dose mostly 53.6 µM), hits mostly inhibitors | 310,000 tested, 3.5% active | AID 2546, 2010;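 note: Gal4-VP16 expression switched on by copper sulfate through the metallothionein promoter; nearly all actives have a fitted effect of over 50% in size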
Six1-Eya2 inh = qHTS Assay for Inhibitors of the Six1/Eya2 Interaction; 360,000 tested, 0.56% active; AlphaScreen GST-Six1/His-Eya2 binding, biochemical; hits give low values; activity change, % (test concentration not listed); AID 651725, 2012; in the data active = activity change below about -65%; inconclusive = mostly about -30% to -63%
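Compounds are tested against tagged Six1 and Eya2 proteins bridged by glutathione donor and nickel acceptor beads; after a one-hour incubation at 37 °C without light, AlphaScreen emission is recorded.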
Numbers stand for hits; . = inactive; ? = inconclusive; / = no result given; [ ] = remark or other dose. Compounds with a hit are over-represented: about 5.5% of the library has one in this group of screens. Unless noted, calls come from the whole dose curve; as a rule, active = well fitted curve in the direction sought with a large enough effect; inconclusive = small, poorly fitted or top-dose-only effect, or another doubt; inactive = no such curve, though single readings can be large; an effect the other way counts as inactive or inconclusive.

SMILES	MBNL1 CUG block	CtBP-E1A blk	CBFb-RUNX1 inh	RORg inh	Gal4-VP16 FLuc	Six1-Eya2 inh
CC1NC(=S)N(C2CCCCC2)C1=O (configuration not stated)	/	.	.	11µM	.	.
CN1CCN(C(=S)c2cn(Cc3cccc(F)c3)c3ccccc23)CC1	.	/	.	13µM	.	.
CC(=O)Oc1ccc(Cn2c(C)c(C(=O)NCc3ccc4c(c3)OCCO4)sc2=O)cc1	/	.	/	/	/	.
O=C(CCn1cnc2ccccc21)N/N=C/c1ccccc1O	.	?	.	0.45µM	0.63µM	?
COc1ccccc1C(=O)NCC(=O)N/N=C/c1cc(Br)ccc1OC(=O)/C=C\c1ccco1	/	/	.	3.5µM	7.1µM	-74
CCn1c(SCC(=O)Nc2ncc(C(F)(F)F)cc2Cl)nnc1-c1cccc(C)c1	.	.	.	10µM	?	.
Cc1cc(N/N=C/c2ccccc2Br)nc2ccccc12	.	.	.	0.56µM	16µM	.
Cc1ccc(/C=N/n2c(-c3ccco3)n[nH]c2=S)s1	.	.	.	8.91µM	?	.
CC1(C)Cc2c(sc3nc(=S)[nH]c(N)c23)CO1	.	/	/	?	17.8µM	/
COC(=O)Nc1cc(C)nc2ccccc12	.	.	.	?	.	.
Cc1ccc(-c2nn(-c3ccccc3)cc2C2SCC(=O)N2Cc2ccccc2)o1 (configuration not stated)	.	.	.	11µM	?	.
CCC(O)(CC)C(=O)N/N=C/c1cc(Br)cc(Br)c1O	.	?	.	0.794µM	3.16µM	?
COc1ccc(O)c(/C=N/NS(=O)(=O)c2ccc(C)cc2)c1	.	.	/	.	.	.
CCn1c(C)cs/c1=N\S(=O)(=O)c1ccccc1	/	.	/	/	/	.
COc1ccc(-c2cnnc(N/N=C/c3ccc(O)cc3)n2)cc1	?	/	.	.	.	.
O=C(/C=C/c1ccco1)NC(=S)Nc1cc(C(F)(F)F)ccc1N1CCOCC1	.	.	.	6.3µM	?	.
Cc1ccc2c(c1)CO[C@@]21O[C@H](CCO)C[C@H](O)[C@H]1O	/	.	/	/	/	.
S=C(NC1CCCCCC1)NC1CCCC1	.	.	.	1.6µM	10µM	.
CCOC(=O)c1c(C)[nH]c(C)c1S(=O)(=O)N(C)CC(=O)NCc1ccc(C)cc1	.	.	/	.	.	.
O=C1N/C(=N\N=C\c2cccs2)SC1Cc1cccc(Cl)c1Cl (configuration not stated)	.	.	.	0.316µM	0.224µM	.
CCCCC1NC(=S)N(C2CCCCC2)C1=O (configuration not stated)	.	.	.	13µM	?	.
COc1ccc(C(=O)NC(=S)NNC(=O)c2cccc(C)c2)cc1	/	.	/	/	/	.
O=C(O)c1cc(N/N=C/c2ccc3c(c2)OCCO3)ccc1Cl	/	.	.	?	11µM	.
CC(=O)c1cccc(NC(=S)NC(=O)c2ccc(Cl)cc2)c1	.	.	.	7.1µM	8.9µM	.
Cn1c(NN)nc2sc3c(c2c1=O)CC(C)(C)OC3	?	-76.6	.	1.41µM	3.55µM	?
SMILES	MBNL1 CUG block	CtBP-E1A blk	CBFb-RUNX1 inh	RORg inh	Gal4-VP16 FLuc	Six1-Eya2 inh
N#CCCCS(=O)(=O)c1nnnn1-c1ccc(Br)cc1	/	/	.	.	.	/
OC(c1cccc(Cl)c1)c1ncc(-c2ccc(Oc3ccccc3)cc2)[nH]1 (configuration not stated)	/	.	/	/	/	.
COC(=O)N1C(/C=C/c2ccc3c(c2)OCO3)=Cc2ccccc2C1CC(C)=O (configuration not stated)	/	/	.[13.1 µM]	/	/	/
O=C(Nc1ccc(Cl)cc1C(F)(F)F)C(Sc1nnc(-c2cccs2)o1)c1ccccc1 (configuration not stated)	.	.	.	.	.	.
CCCCCCCC(=O)OC[C@H](CO)OC(=O)CCCCCCC	/	/	.	.	.	/
CC(=O)Nc1ccc(S(=O)(=O)N2CCc3nc(COc4ccccc4)c4c(c3C2)CO[C@@H](C)C4)cc1	/	/	.[13.1 µM]	/	/	/
COc1ccc(NC(=O)CN(C)CC(=O)Nc2ccccc2SC)cc1	.	.	.	.	.	.
CCc1nc2ccc(C(=O)N3CCN(C(C)=O)CC3)cn2c1N(CCC(C)C)CCN(C)C	/	.	/	/	/	.
Cn1cccc1CNCc1ccccc1Cl	.	.	.	.	.	.
COCCNC(=O)C1CCCN(Cc2ccc(C)cc2)CC1 (configuration not stated)	/	.	/	/	/	.
NC(=S)NNc1cccc(Cl)c1	.	.	.	5.6µM	16µM	.
CCNC(=S)N=Nc1c(O)n(Cc2ccc(Cl)cc2)c2ccccc12	.	?	?	4.5µM	?	?

Screening data from PubChem.
